PubChem BioAssay
Active and inactive are the calls of the source.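 Rule for the calls, unless noted: active = inhibition at or above 50% at 10 µM; inactive = inhibition below 50%.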

Key:
[1] = inhibitors of TNFa-induced NFkB p65 translocation, primary screen, imaging, HUVEC, MLSMR starter and 10KST1 sets (AID 438;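 active = inhibition above 20% together with a positive visual image hit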;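 note: compound added about 3h40 before a 20 min TNFalpha stimulation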;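 for inhibition: signal is the nuclear over cytoplasmic p65 intensity ratio per well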); details: HUVEC TNFa-induced p65 nuclear translocation; cell count: measured here: nuclei count (cytotoxicity indicator), at 2.08 µM; inhibition: at 2 µM, stronger effect = higher value, 0% TNFa-plus-vehicle, 100% no-TNFa wells
[2] = inhibitors of mutant huntingtin aggregation, primary screen, imaging, exon1htt(103Q)mCFP cells, high-content imaging (AID 483;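 active = visual image review flags a hit and inhibition of aggregation exceeds 20%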;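 note: compound exposure lasted 3 days before fixation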;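 for nuclei count: percent of the per-plate median nuclei count of sample wells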); details: exon1htt(103Q)mCFP cell line, aggregate imaging, at 2 µM; inhibition of aggregation: stronger effect = higher value; nuclei count: measured here: cell count, toxicity
[3] = inhibitors of E-selectin induction by TNFa, primary screen, imaging, HUVEC, immunofluorescence, MLSMR starter and 10KST1 sets (AID 487;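 active = visually confirmed hit in the image check and inhibition above 20%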;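 for inhibition: signal is fraction of cell area covered by stained E-selectin grains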;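 for nuclei count: 100% = median nuclei count of all wells on the same plate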); details: HUVEC TNFalpha-induced E-selectin immunofluorescence imaging, at 2 µM; inhibition: stronger effect = higher value; nuclei count: measured here: cell number, toxicity
[4] = target: Voltage-gated potassium channel subunit beta-2 (Rattus norvegicus) (UniProt P62483); assay: KvBeta enzyme negative modulators, primary screen, biochemical, NADPH fluorescence (AID 622;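 active = fluorescence slope higher than the sample average by over 3 SD, cut at about -0.22 in these data, passing the limit was not always enough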;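 note: slope of raw intensity against log time taken from 70 to 1610 s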); details: recombinant KvBeta, 4-cyanobenzaldehyde reduction, at 10 µM, stronger effect = higher value
Sequence of Voltage-gated potassium channel subunit beta-2 (Rattus norvegicus) (P62483 whole entry, looked up): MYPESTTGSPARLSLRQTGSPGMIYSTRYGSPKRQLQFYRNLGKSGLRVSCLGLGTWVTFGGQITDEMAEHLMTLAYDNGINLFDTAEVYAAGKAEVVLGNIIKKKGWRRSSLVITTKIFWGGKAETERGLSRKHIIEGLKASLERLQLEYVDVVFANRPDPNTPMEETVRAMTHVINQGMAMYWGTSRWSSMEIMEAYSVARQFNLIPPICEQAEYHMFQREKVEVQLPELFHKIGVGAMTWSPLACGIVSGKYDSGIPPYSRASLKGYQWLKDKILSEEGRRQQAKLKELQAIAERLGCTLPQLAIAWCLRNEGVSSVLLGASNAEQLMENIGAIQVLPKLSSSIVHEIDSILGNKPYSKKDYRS

[5] = target: Voltage-gated potassium channel subunit beta-2 (Rattus norvegicus) (UniProt P62483); assay: KvBeta positive modulators, primary screen, biochemical, NADPH fluorescence (AID 623;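 active = NADPH fluorescence slope more negative than the mean of all samples by about 3 SD, 99.7% confidence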;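 note: fluorescence intensity change per second fitted from 20 to 320 s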); details: Recombinant KvBeta, NADPH fluorescence decrease slope, 10 min; at 10 µM; stronger effect = lower value
[6] = target: Alpha-2C adrenergic receptor (Homo sapiens) (UniProt P18825); assay: modulators of alpha2C/GIRK thallium flux, primary screen, cell-based, HEK293 alpha2C/GIRK1/2 (AID 624;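 active = fluorescence slope after compound addition differing from the mean of all screened samples at 99.7% confidence, in either direction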;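 note: slope of fluorescence ratio to pre-addition baseline per second over 15 to 24 s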); details: thallium flux BTC fluorescence, at 10 µM, actives lie on both sides
Sequence of Alpha-2C adrenergic receptor (Homo sapiens) (P18825 whole entry, looked up): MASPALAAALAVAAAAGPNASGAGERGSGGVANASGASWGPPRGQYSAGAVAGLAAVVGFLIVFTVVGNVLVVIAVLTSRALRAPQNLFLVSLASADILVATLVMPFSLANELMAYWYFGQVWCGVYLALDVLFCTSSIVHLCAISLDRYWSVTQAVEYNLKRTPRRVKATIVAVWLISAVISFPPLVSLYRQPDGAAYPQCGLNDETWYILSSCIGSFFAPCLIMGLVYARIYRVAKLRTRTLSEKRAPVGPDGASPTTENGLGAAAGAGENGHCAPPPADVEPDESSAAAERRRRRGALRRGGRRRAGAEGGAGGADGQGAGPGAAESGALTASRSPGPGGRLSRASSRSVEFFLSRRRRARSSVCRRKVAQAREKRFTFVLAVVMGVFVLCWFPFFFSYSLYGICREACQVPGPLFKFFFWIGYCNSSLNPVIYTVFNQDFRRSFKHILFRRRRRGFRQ

[7] = inhibitors of Sendai virus-induced IRF3 signaling, primary screen, TLR/RLR signaling modifier project, cell-based, Sendai virus stimulus, luciferase, 10K MLSCN set (AID 602276); details: HEK293 RL24 IRF3 luciferase reporter, at 10 µM, stronger effect = higher value;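 note: firefly luciferase from ISG56 promoter only with Renilla not read in this screen; 0% = Sendai virus plus DMSO and 100% = medium plus DMSO without virus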
[8] = inhibitors of poly I:C-induced TLR3 signaling, primary screen, cell-based, poly I:C stimulus, luciferase, 10K MLSCN set (AID 602277;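 active = inhibition of the reporter signal at or above 50%; inactive = inhibition below 50%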); details: HEK293-TLR3 RL24 IRF3 luciferase reporter, at 10 µM, stronger effect = higher value

| Compound | cell count [1] | inhibition [1] | inhibition of aggregation [2] | nuclei count [2] [%] | inhibition [3] | nuclei count [3] [%] | fluorescence slope [4] | NADPH fluorescence slope [5] | slope [6] | inhibition [7] | inhibition [8] |
| --- | --- | --- | --- | --- | --- | --- | --- | --- | --- | --- | --- |
| COc1cc(C(=O)Nc2cc(C)ccn2)cc(OC)c1OC | 298 | -1.9% (inactive) | 4.3% (inactive) | 98.4 | -87% (inactive) | 113 | -0.472 (inactive) | 3.1e-06 (inactive) | 0.00568 (inactive) | -4.57% (inactive) | 7.2% (inactive) |
| CN(c1ccccc1)S(=O)(=O)c1ccc(C(=O)OCC(=O)N2CCOCC2)cc1 | 420 | -5.7% (inactive) | 8.2% (inactive) | 92.9 | 0.3% (inactive) | 105 | -0.583 (inactive) | -6.4e-05 (inactive) | 0.00565 (inactive) | 11.4% (inactive) | 22% (inactive) |
| CCC(C)(C)NC(=O)C(c1ccco1)N(C(=O)Cn1nnc2ccccc21)c1ccc2c(c1)OCO2 (configuration not stated) | 497 | -25% (inactive) | 14.5% (inactive) | 86 | -10.4% (inactive) | 102 | -0.522 (inactive) | -2e-05 (inactive) | 0.00407 (inactive) | 14.6% (inactive) | 21% (inactive) |
| COc1ccc(NC(=O)COc2ccccc2)c(OC)c1 | 404 | 8.8% (inactive) | -15.2% (inactive) | 106 | 1.1% (inactive) | 108 | -0.418 (inactive) | -4.6e-05 (inactive) | 0.00449 (inactive) | -32.8% (inactive) | -89.1% (inactive) |
| CCOc1cc(NC(=O)c2ccco2)c(OCC)cc1NC(=O)CCc1ccc(OC)cc1 | 630 | -0.7% (inactive) | -13.7% (inactive) | 109 | 23.6% (inactive) | 102 | -0.513 (inactive) | -6.7e-06 (inactive) | 0.00426 (inactive) | -0.546% (inactive) | -4.67% (inactive) |
| CCCN(C(=O)CSc1nnc(-c2ccoc2C)n1N)C1CCS(=O)(=O)C1 (configuration not stated) | 468 | 11.7% (inactive) | -26.6% (inactive) | 116 | 30.6% (inactive) | 108 | -0.413 (inactive) | -8.5e-05 (inactive) | 0.00528 (inactive) | 15.7% (inactive) | 22.7% (inactive) |
| COC(=O)[C@H](C)NC(=O)Nc1cccc(C(F)(F)F)c1 | 483 | -2.7% (inactive) | 29.8% (inactive) | 85.5 | -98.7% (inactive) | 109 | -0.537 (inactive) | 2.9e-05 (inactive) | 0.00446 (inactive) | -11.9% (inactive) | -5.94% (inactive) |
